Measurements published in PubChem BioAssay.
Activity calls are given as the source filed them.

Columns and labels:
[1] = tested on: PRMT1 (protein arginine N-methyltransferase 1); test: PRMT1 binders on small-molecule microarrays, primary screen, biochemical, small-molecule microarray, 635 nm fluorescence (AID 1088); conditions: small-molecule microarray binding, higher = more signal;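 also: binding of Prmt1 protein to compounds spotted on small-molecule microarray slides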
[2] = yeast growth modulation, basal conditions, primary screen, YJM789 clinical isolate, OD600, 24 h (AID 1089);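 also: growth of clinical yeast isolate S. cerevisiae YJM 789 seeded 1000 cells per well; test concentration not given here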; conditions: S. cerevisiae YJM789 growth, higher = more signal, called active from +8 up or from −8 down
[3] = fission yeast growth modulation, primary screen, strain 972, OD600, 24 h, no modulator (AID 1090);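 also: basal condition with compound alone and no growth modifier present; test concentration not given here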; conditions: S. pombe 972 growth, higher = more signal, called active from +8 up or from −8 down
[4] = S. cerevisiae growth modulation with rapamycin, primary screen, strain BY4716, OD600, 96 h (AID 1091); conditions: higher = more signal, called active from +8 up or from −8 down; also: test concentration not given here
[5] = target: Torsin-1A-interacting protein 2 (Homo sapiens) (UniProt Q8NFQ8); test: LULL1 binders on small-molecule microarray, primary screen, cell lysate, human LULL1 lysate, 635/667 nm fluorescence (AID 1092); conditions: hLULL1 lysate binding, 635 nm fluorescence, higher = more signal;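 also: probe is lysate of COS7 cells overexpressing human LULL1; score merges per-feature 667 nm fluorescence with signal-to-noise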
[6] = E. coli growth modulation, two-sided OD650, primary screen, E. coli filamentation project, strain DRC41, 24 h (AID 1093); conditions: OD650, 24 h, higher = more signal, called active from +8 up or from −8 down;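 also: MC1000 strain lacking acrAB efflux and sulA so SOS filamentation is blocked; test concentration not given here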
[7] = small-molecule microarray binders of probe aLefty2, primary screen, biochemical, biotinylated probe, 635/667 nm fluorescence (AID 1094); conditions: higher = more signal;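 also: score merges spot fluorescence near 667 nm with spot signal-to-noise ratio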
[8] = tested on: Noggin (protein binding on small-molecule microarray); test: Noggin binders on small-molecule microarray, primary screen, biochemical, 635/667 nm fluorescence (AID 1095); conditions: 635 nm fluorescence, higher = more signal;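 also: score merges 667 nm feature fluorescence with signal to noise over triplicate slides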
[9] = target: Neurogenic locus notch homolog protein 3 (Homo sapiens) (UniProt Q9UM47); test: NOTCH3 binders on small-molecule microarray, primary screen, biochemical, 635/667 nm fluorescence (AID 1096); conditions: NOTCH3 binding, 635 nm fluorescence, higher = more signal
[10] = small-molecule microarray binders of probe aEGFR, primary screen, biochemical, biotinylated probe, 635/667 nm fluorescence (AID 1097); conditions: higher = more signal;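 also: probe is a biotinylated anti-EGFR antibody binding compounds printed on slides; score combines fluorescence near 667 nm and signal to noise of each spot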
[11] = tested on: Plasmodium falciparum Sir2 (PF13_0152, Sir2A); test: pfSir2 binders on small-molecule microarrays, primary screen, biochemical, small-molecule microarray, 635 nm fluorescence (AID 1098); conditions: small-molecule microarray binding, fluorescence 635 nm; higher = more signal;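 also: score merges spot fluorescence intensity with its signal-to-noise ratio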
[12] = small-molecule microarray binders of probe aDKK1, primary screen, biochemical, biotinylated probe, 635/667 nm fluorescence (AID 1099); conditions: higher = more signal;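 also: score merges 667nm spot fluorescence with signal to noise across triplicate slides; reference of the scale not given here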
[13] = small-molecule microarray binders of probe aCHRDL2, primary screen, biochemical, biotinylated probe, 635/667 nm fluorescence (AID 1100); conditions: higher = more signal
[14] = splicing luciferase reporter signal modulators, primary screen, spliceosome inhibition project, cell-based, HEK293, splice +/- reporter (AID 1101); conditions: luminescence, 24 h, higher = more signal, called active from +8 up or from −8 down;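 also: HEK293 cells carrying a splicing-competent luciferase reporter gene; test concentration not given here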
[15] = target: Fibroblast growth factor 10 (Homo sapiens) (UniProt O15520); test: FGF10 binders on small-molecule microarrays, primary screen, biochemical, small-molecule microarray, 635 nm fluorescence (AID 1102); conditions: FGF10 binding, fluorescence 635 nm, higher = more signal
[16] = tested on: glycogen synthase kinase-3 (GSK3A per assay name; protocol says GSK3B); test: GSK3 binders on small-molecule microarrays, primary screen, biochemical, small-molecule microarray, 635 nm fluorescence, GSK3A (AID 1103); conditions: small-molecule microarray binding, fluorescence 635 nm; higher = more signal; also: the record names both GSK3A and GSK3B
[17] = target: Epidermal growth factor receptor (Homo sapiens) (UniProt P00533); test: EGFR binders on small-molecule microarrays, primary screen, biochemical, small-molecule microarray, 635 nm fluorescence (AID 1104); conditions: EGFR binding, higher = more signal;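 also: score merges 667 nm emission intensity with spot signal to noise over triplicate slides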
[18] = target: Follistatin-related protein 3 (Homo sapiens) (UniProt O95633); test: FSTL3 binders on small-molecule microarrays, primary screen, biochemical, small-molecule microarray, 635 nm fluorescence (AID 1105); conditions: FSTL3 binding, higher = more signal;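 also: score merges emission near 667 nm and signal to noise per printed spot across three slides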
[19] = target: Dickkopf-related protein 1 (Homo sapiens) (UniProt O94907); test: DKK1 binders on small-molecule microarrays, primary screen, biochemical, small-molecule microarray, 635 nm fluorescence scan (AID 1106); conditions: DKK1 binding, higher = more signal;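 also: score merges emission near 667 nm with signal to noise over three replicate slides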
[20] = tested on: Inhibin beta A chain (activin A); test: INHBA (activin A) binders on microarrays, primary screen, biochemical, small-molecule microarray, 635 nm fluorescence scan (AID 1107); conditions: small-molecule microarray binding, higher = more signal;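 also: mouse activin A protein probed at 4.33 µg/mL on printed slides; score merges bound-protein fluorescence near 667 nm with spot signal-to-noise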

Epidermal growth factor receptor (Homo sapiens), sequence (P00533 whole entry, looked up): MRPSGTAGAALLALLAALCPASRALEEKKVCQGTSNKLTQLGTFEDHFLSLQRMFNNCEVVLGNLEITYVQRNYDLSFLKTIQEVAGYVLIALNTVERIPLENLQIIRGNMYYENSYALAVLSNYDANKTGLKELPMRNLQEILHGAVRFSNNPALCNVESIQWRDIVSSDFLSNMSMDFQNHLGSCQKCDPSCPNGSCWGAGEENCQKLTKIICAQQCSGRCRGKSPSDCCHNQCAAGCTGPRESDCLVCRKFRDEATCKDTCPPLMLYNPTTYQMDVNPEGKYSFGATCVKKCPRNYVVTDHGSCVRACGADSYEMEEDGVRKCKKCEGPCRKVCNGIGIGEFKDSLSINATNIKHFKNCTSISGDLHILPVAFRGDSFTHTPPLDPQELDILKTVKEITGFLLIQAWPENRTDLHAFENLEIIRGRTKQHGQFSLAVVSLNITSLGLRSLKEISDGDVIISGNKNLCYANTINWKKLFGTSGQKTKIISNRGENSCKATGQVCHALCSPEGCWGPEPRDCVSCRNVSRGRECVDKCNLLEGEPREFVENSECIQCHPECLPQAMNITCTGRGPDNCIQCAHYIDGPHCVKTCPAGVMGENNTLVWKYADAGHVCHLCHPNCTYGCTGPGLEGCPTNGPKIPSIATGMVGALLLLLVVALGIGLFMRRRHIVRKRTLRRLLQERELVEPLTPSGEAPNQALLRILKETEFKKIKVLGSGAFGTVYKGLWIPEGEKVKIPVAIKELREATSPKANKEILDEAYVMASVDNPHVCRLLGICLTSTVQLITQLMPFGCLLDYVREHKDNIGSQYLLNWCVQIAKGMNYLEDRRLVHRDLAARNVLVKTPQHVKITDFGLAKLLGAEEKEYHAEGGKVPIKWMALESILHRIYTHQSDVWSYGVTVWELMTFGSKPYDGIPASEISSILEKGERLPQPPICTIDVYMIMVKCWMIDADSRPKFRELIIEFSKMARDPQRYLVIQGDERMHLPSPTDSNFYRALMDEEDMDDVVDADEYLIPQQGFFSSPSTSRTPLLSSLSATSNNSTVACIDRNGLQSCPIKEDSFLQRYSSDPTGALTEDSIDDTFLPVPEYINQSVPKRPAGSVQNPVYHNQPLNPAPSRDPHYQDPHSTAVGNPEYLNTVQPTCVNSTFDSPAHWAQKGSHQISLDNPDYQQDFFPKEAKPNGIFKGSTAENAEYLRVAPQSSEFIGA
Fibroblast growth factor 10 (Homo sapiens), sequence (O15520 whole entry, looked up): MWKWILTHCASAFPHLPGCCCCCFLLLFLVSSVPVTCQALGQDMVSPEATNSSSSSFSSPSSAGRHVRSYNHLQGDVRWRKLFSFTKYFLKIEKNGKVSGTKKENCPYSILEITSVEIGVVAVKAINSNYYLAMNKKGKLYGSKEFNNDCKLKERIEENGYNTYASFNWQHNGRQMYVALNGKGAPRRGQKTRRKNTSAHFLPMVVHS
Dickkopf-related protein 1 (Homo sapiens), sequence (O94907 whole entry, looked up): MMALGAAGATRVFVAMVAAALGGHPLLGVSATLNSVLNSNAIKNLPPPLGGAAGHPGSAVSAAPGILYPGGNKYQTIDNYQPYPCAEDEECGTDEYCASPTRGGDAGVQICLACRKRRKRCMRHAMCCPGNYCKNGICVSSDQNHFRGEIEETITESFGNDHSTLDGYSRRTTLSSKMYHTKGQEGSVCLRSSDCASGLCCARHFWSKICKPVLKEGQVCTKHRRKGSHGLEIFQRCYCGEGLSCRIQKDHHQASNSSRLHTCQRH
Torsin-1A-interacting protein 2 (Homo sapiens), sequence (Q8NFQ8 whole entry, looked up): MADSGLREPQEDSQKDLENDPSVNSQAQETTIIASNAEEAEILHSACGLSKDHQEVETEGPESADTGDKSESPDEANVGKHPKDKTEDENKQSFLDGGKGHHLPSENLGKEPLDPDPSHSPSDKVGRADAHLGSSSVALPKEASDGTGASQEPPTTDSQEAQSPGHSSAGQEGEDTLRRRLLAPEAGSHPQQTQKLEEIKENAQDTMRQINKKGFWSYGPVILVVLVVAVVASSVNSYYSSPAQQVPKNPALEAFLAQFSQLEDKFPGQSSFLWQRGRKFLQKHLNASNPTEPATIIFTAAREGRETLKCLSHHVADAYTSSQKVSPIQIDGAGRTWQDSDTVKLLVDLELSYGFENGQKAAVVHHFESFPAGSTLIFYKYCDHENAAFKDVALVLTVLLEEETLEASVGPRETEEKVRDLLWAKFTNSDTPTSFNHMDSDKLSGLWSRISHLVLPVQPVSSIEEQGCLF
Follistatin-related protein 3 (Homo sapiens), sequence (O95633 whole entry, looked up): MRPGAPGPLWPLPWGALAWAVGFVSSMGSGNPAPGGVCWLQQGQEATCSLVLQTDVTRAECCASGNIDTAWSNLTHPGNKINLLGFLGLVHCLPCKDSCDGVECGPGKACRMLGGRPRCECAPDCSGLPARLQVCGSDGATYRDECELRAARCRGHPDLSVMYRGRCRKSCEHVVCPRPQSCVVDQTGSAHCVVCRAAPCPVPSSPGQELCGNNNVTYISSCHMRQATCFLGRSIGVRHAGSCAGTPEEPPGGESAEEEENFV
Neurogenic locus notch homolog protein 3 (Homo sapiens), sequence (Q9UM47 whole entry, looked up): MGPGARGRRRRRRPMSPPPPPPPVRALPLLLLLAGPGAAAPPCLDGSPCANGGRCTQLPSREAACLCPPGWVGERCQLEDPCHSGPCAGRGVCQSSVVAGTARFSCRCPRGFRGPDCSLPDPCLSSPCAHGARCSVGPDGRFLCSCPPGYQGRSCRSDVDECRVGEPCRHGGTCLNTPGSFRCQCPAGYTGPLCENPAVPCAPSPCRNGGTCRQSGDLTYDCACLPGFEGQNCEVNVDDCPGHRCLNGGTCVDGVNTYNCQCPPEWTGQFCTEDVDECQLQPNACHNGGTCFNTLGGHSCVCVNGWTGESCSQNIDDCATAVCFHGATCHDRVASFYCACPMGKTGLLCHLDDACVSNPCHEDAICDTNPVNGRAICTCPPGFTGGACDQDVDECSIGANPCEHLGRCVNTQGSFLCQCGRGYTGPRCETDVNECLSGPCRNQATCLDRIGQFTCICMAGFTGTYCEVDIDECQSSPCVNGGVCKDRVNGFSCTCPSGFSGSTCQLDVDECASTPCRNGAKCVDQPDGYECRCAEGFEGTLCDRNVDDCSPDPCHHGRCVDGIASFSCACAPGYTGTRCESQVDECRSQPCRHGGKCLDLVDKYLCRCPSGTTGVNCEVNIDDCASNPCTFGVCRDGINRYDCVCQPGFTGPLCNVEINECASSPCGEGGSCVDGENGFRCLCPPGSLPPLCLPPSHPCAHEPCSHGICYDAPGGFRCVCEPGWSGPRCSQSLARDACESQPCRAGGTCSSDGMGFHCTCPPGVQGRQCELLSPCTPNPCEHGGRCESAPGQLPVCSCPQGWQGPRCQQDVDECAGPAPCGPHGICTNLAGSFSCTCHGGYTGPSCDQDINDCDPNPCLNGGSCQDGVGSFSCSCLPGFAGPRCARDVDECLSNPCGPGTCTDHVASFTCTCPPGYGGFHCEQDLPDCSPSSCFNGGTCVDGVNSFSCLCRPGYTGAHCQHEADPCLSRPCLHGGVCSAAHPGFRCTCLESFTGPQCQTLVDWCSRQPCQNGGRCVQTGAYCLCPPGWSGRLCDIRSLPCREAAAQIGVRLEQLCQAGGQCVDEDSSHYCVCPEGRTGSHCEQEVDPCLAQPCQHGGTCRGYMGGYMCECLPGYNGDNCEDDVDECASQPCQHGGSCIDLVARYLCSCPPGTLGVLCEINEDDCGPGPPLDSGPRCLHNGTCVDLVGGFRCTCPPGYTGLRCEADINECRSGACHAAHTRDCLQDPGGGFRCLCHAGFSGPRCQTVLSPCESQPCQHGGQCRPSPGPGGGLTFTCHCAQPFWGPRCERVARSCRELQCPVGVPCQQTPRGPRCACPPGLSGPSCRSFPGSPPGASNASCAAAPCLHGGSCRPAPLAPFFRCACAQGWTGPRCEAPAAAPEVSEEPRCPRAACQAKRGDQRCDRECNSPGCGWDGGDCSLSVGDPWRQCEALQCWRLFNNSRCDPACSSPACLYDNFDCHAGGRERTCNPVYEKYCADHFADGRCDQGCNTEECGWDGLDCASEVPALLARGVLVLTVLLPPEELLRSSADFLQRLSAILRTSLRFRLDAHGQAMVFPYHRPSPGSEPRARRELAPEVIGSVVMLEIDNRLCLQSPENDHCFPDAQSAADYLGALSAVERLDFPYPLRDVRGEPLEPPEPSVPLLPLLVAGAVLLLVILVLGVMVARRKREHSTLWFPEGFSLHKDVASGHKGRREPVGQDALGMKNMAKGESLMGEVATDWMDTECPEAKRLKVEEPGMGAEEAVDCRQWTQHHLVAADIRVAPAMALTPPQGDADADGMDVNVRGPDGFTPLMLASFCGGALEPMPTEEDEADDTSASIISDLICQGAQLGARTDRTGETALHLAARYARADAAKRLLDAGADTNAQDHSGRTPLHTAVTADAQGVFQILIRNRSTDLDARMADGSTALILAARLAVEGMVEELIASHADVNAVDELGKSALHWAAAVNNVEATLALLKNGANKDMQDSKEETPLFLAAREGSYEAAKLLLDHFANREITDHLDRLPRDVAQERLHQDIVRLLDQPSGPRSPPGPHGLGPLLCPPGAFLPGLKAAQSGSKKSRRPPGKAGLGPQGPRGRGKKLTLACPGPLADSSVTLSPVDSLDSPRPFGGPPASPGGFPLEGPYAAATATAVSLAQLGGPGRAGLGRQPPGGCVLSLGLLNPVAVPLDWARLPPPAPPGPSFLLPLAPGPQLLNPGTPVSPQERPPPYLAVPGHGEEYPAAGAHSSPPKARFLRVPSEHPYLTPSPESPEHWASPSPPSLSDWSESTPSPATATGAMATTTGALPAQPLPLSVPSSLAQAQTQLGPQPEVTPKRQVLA

| Structure (SMILES) | composite z-score [1] | z-score [2] | z-score [3] | z-score [4] | composite z-score [5] | z-score [6] | composite z-score [7] | composite z-score [8] | composite z-score [9] | composite z-score [10] | composite z-score [11] | composite z-score [12] | composite z-score [13] | z-score [14] | composite z-score [15] | composite z-score [16] | composite z-score [17] | composite z-score [18] | composite z-score [19] | composite z-score [20] |
| --- | --- | --- | --- | --- | --- | --- | --- | --- | --- | --- | --- | --- | --- | --- | --- | --- | --- | --- | --- | --- |
| CCOC(=O)C=Cc1ccccc1O | 0.697 | -23.9 (active) | -9.67 (active) | -1.89 (inactive) | 1.44 | 0.354 (inactive) | -0.0432 | -0.0491 | 0.947 | 0.0594 | 0.109 | -0.0604 | 0.329 | -1.74 (inactive) | 0.278 | 0.513 | 0.363 | 0.435 | -0.0242 | 0.75 |
| NCCCCCNC(=O)[C@@H]1C[C@@H]2C(=O)N3CCC[C@H]3C(=O)N2[C@@H]1c1ccc(O)cc1 | 0.61 | 0.758 (inactive) | -0.986 (inactive) | 1.3 (inactive) | 1.97 | 1.05 (inactive) | 0.512 | 0.408 | 0.391 | 0.171 | 1.1 | 0.919 | 0.857 | -0.274 (inactive) | 0.927 | 1.14 | 0.114 | 0.495 | 0.853 | 0.98 |
| COC(=O)[C@@]1(Cc2ccccc2)[C@H]2c3cc(C(=O)N4CCCC4)n(CCSCCO)c3C[C@H]2CN1C(=O)c1ccccc1 | 0.465 | 0.118 (inactive) | 0.307 (inactive) | -0.0727 (inactive) | 3.67 | -1 (inactive) | 0.788 | 0.511 | 0.899 | 0.0971 | 0.809 | 1.25 | 1.2 | -0.393 (inactive) | 0.283 | 0.954 | -0.0631 | 0.414 | -0.78 | 0.964 |
| CN(C)C(=O)[C@@]1(Cc2ccccc2N=[N+]=[N-])N=C(c2ccc(OCCCO)cc2)O[C@H]1c1ccccc1 | 1.57 | 0.687 (inactive) | -4.17 (inactive) | 1.23 (inactive) | 3.38 | 0.1 (inactive) | 0.58 | -0.125 | 1.12 | 0.35 | 1.36 | 0.605 | 1.35 | 0.22 (inactive) | 0.607 | 1.22 | -0.103 | 0.465 | -0.217 | 0.787 |
| CCOC(=O)C[C@H]1[C@H](OC(=O)c2ccc(-c3ccccc3)cc2)[C@@H](NC(=O)CC(C)C)c2cc(OCCCO)ccc2N1C(=O)c1ccccc1 | 0.468 | 0.72 (inactive) | 1.4 (inactive) | 1.38 (inactive) | 1.49 | -0.513 (inactive) | -0.107 | 0.49 | 0.952 | 0.048 | 0.166 | 0.148 | -0.0525 | -0.493 (inactive) | 0.418 | -0.106 | -0.101 | 0.648 | 0.455 | 0.214 |
